PLCg1 inh: blocks human PLC-gamma1 enzyme activity; inhibition, % at 12.2 µM; P19174; purified PLC-gamma1, fluorogenic substrate, fluorescence; 370,000 tested, 0.84% active; AID 720700; in the data active means inhibition above about 9.5%
LEDGF integ inh: blocks HIV-1 LEDGF/p75-dependent DNA integration; 370,000 tested, 0.64% active; AID 743269; inhibition, % at 3.7 µM; TR-FRET IN-LEDGF/p75 DNA integration, Eu/Cy5;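 active means inhibition above the screen-wide mean plus 3 SD, cut at about 13% in these data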;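 further: signal is the Cy5 over europium emission ratio at 671 and 618 nm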
MBD2 DNA inh: MBD2-methylated oligo binding inhibition; TR-FRET, MBD2 binding to methylated oligonucleotide; Q9UBB5; 370,000 tested, 0.31% active; inhibition, % at 4.4 µM; in the data active means inhibition above about 13%
UHRF1 MBD2 ctr: blocks human UHRF1 binding to methylated DNA; AID 687016; 370,000 tested, 0.75% active; inhibition, % at 4.4 µM; UHRF1 binding to methylated oligo, TR-FRET; Q96T88; in the data active means inhibition above about 21%;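 further: UHRF1 SRA domain binding a hemimethylated CpG hairpin DNA probe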
PLC-beta3 inh: blocks human PLC-beta3 enzyme activity | Purified PLC-beta3, fluorogenic substrate, fluorescence | Q01970 | inhibition, % at 12.2 µM | 370,000 tested, 0.18% active; in the data active means inhibition above about 11%
Target sequence (Q01970 whole entry, looked up): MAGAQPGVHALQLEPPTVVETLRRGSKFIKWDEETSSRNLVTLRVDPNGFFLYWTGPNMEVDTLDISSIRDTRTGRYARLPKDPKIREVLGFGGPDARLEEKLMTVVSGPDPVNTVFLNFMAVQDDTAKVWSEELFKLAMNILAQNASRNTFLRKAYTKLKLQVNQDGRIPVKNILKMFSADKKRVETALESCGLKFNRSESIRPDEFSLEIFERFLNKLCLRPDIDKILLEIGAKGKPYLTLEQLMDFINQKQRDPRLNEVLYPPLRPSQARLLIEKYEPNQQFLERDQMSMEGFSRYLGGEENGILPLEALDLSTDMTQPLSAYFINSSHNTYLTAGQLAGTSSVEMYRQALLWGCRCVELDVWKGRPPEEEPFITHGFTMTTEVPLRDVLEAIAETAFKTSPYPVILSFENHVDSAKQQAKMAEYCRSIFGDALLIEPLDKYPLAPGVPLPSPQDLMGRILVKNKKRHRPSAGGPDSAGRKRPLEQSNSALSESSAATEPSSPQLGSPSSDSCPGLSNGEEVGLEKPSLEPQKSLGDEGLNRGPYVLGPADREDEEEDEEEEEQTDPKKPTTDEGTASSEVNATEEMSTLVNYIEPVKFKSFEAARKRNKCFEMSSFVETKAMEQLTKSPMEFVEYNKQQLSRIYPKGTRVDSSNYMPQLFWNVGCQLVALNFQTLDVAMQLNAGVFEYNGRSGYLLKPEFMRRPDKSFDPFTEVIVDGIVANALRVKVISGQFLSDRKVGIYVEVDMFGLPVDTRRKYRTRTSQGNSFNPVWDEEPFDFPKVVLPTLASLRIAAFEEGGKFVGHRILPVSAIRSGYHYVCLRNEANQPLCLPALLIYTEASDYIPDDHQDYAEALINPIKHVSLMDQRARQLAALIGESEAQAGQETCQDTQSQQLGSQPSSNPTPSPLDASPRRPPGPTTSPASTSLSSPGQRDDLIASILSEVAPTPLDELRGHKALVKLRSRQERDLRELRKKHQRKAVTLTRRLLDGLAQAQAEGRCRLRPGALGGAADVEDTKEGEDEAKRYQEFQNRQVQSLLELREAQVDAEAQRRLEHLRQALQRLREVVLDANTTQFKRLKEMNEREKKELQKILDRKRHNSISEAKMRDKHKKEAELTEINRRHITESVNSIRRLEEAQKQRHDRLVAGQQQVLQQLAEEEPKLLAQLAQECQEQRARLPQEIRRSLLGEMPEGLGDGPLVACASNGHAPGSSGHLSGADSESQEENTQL
IN multimer act: HIV-1 integrase multimerization activation, counter-screen | 2,000 tested, 17% active | activation, % at 7.7 µM | shares compounds with LEDGF integ inh | TR-FRET HIV-1 integrase multimerization, biochemical; in the data active means activation above about 8.9%
TR-FRET interf: counter-screen for LEDGF/p75 integration inhibitors: TR-FRET optical interference | shares compounds with LEDGF integ inh | TR-FRET optical interference counterscreen, HIV-1 IN multimerization | inhibition, % at 7.7 µM | 2,000 tested, under 10 active | AID 1053135;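 active means inhibition above the mean over all tested compounds plus 3 SD, which no compound reached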
IN-LEDGF confirm: LEDGF/p75-dependent HIV-1 integration inhibition, confirmation; inhibition, % at 3.7 µM; 2,000 tested, 36% active; TR-FRET LEDGF/p75-dependent HIV-1 integration, biochemical; shares compounds with LEDGF integ inh; in the data active means inhibition above about 14%
A number is an active result; . = inactive; / = not tested or not shown. Hits are enriched below; roughly 2.3% of the tested compounds scored in any of these assays.

SMILES	PLCg1 inh	LEDGF integ inh	MBD2 DNA inh	UHRF1 MBD2 ctr	PLC-beta3 inh	IN multimer act	TR-FRET interf	IN-LEDGF confirm
COc1ccc2c(c1)Cc1sc(NC(=O)c3ccco3)nc1-2	.	37.7	.	.	.	.	.	.
COCCn1c(=N)c(C(=O)NCCc2ccc(OC)cc2)cc2c(=O)n3cccc(C)c3nc21	.	.	.	.	.	/	/	/
CN(C)c1ccc(O)c2c1CC1CC3[C@@H](N(C)C)C(=O)C(C(N)=O)C(=O)[C@]3(O)C(=O)C1C2=O (some centres undefined)	.	37	.	.	.	.	.	.
Cc1cc(-n2c(C)cc(C(=O)CSc3ncnc4ccccc34)c2C)no1	.	.	.	.	.	/	/	/
COc1ccc(C2=NN(c3ccccc3)C(=O)/C2=C\c2ccc(O)c(OC)c2)cc1	.	16.8	.	.	.	.	.	.
COc1ccc(/C=C2/C(=O)N(c3ccccc3)N=C2C)cc1OC	18.5	26.7	.	.	.	.	.	.
COc1ccc(N2C(=O)CSC2c2cccc(F)c2)cc1 (centres undefined)	.	29.3	.	.	.	.	.	.
CCC(CC)NC(=O)Cc1ccc(S(=O)(=O)N2CCOCC2)s1	.	16	.	.	.	.	.	.
COc1ccc(C)cc1NC(=O)C(Sc1nnc(Nc2ccccc2F)s1)c1ccccc1 (centres undefined)	.	.	.	.	.	/	/	/
COc1cccc(-c2nnn(CCC(=O)O)n2)c1	.	.	.	.	.	/	/	/
CCN=C1S/C(=C\c2cc(Cl)c(OC)c(OC)c2)C(=O)N1CC	.	17	.	.	.	.	.	.
CCC(=O)Nc1ncc2c(n1)CC(c1ccco1)CC2=O (centres undefined)	.	18.1	.	.	.	.	.	.
COc1ccc(C(=O)NC(=S)N(Cc2ccccc2)Cc2ccccc2)cc1	.	15	.	.	.	.	.	.
O=C(Nc1cccc(NC(=O)c2ccc([N+](=O)[O-])o2)c1)c1ccco1	.	.	.	.	.	/	/	/
Oc1ccc(/C=N/N=C(c2ccccc2)c2ccccc2)c(O)c1O	.	41	.	.	.	21	.	84
COc1cccc(NC(=O)Nc2nc3ncccn3c2-c2ccc(F)c(F)c2)c1	.	.	.	.	.	/	/	/
CNc1ccc(Br)cc(C(=O)/C=C/c2ccc(OC)cc2)c1=O	.	30	.	.	.	.	.	27
CCc1ccc(C(=O)OCC(=O)N(CC)c2c(N)n(Cc3ccccc3)c(=O)[nH]c2=O)cc1	.	.	.	.	.	/	/	/
CC(C)(C)OC(=O)NCCCc1ccc2c(c1)[C@]1(CCC[C@@H](OCc3ccccc3)[C@@H]1NC(=O)CCc1ccccc1)C(=O)N2Cc1ccccc1	.	.	.	.	.	/	/	/
CC1=CN2C(=N)/C(=C/c3ccc([N+](=O)[O-])o3)C(=O)N=C2S1	.	17.5	.	.	.	.	.	16.9
COc1ccc(-c2cc(=O)[nH][nH]2)cc1	.	14.6	.	.	.	.	.	.
OCCOCCOc1ccc(-c2nn[nH]n2)cc1	.	17	.	24	.	.	.	.
Cn1ncc2nnn(-c3ccccc3)c(=O)c21	.	.	.	.	.	/	/	/
CC(CCc1ccccc1)NC(=O)CN1CCc2ccccc2C1 (centres undefined)	.	14.7	.	22.4	.	.	.	.
CCC(CC)C(=O)OCC(=O)NC12CC3CC(CC(C3)C1)C2	.	14.0	.	.	.	.	.	.
SMILES	PLCg1 inh	LEDGF integ inh	MBD2 DNA inh	UHRF1 MBD2 ctr	PLC-beta3 inh	IN multimer act	TR-FRET interf	IN-LEDGF confirm
Cc1ccnc(NS(=O)(=O)c2ccc(NC(=O)c3ccccc3F)cc2)n1	.	25	.	.	.	.	.	.
CN(C)/C=N/c1ncn(-c2ncc(C(F)(F)F)cc2Cl)n1	.	17	.	.	.	.	.	.
COc1cc(O)c([C@@H](CC(=O)N2CC(C)CC(C)C2)c2ccc3c(c2)OCO3)c(OC)c1 (some centres undefined)	.	.	.	.	.	/	/	/
CC(C)(C)c1ccc(C(=O)Nc2cc(Cl)ccc2-c2nn[nH]n2)cc1	.	.	.	.	.	/	/	/
CCOc1ccc(-n2c(SC/C=C/c3ccccc3)nnc2-c2ccco2)cc1	.	.	.	.	.	/	/	/
CNc1ccc(Br)cc(C(=O)/C=C/c2ccc3c(c2)OCO3)c1=O	.	19	.	.	.	.	.	36
CC(=O)NC1=NC(=O)/C(=C/c2cc(C)n(-c3ccc(NC(C)=O)cc3)c2C)S1	.	.	.	.	.	/	/	/
CC(COc1cccc(F)c1)CN1CCC(C(O)(c2ccccc2)c2ccccc2)CC1 (centres undefined)	.	.	.	.	.	/	/	/
C=CCSC1=N/C(=C\c2sccc2C)C(=O)S1	.	.	.	.	.	/	/	/
O=C(c1ccncc1)N1CCN(c2ccc(F)cc2)CC1	.	.	.	.	.	/	/	/
CCOC(=O)C1=C(N)n2c(s/c(=C/c3ccco3)c2=O)=C(C(=O)OC)C1c1ccco1 (centres undefined)	.	48	.	.	.	.	.	.
CCCn1c2ccccc2c2nnc(SCc3[nH]c(=O)[nH]c3C(=O)CCCCC(=O)OCC)nc21	.	30	.	.	.	.	.	19
CC(=O)Nc1ccc(/C=N\NC(=O)c2cccc(S(=O)(=O)N(C)C)c2)cc1	.	.	.	.	.	/	/	/
C(=N\NC1=Nc2cccc3cccc1c23)/c1ccccc1	.	19	.	.	.	.	.	.
Cc1ccc(CNc2ccc(O)cc2)cc1	.	19.8	.	.	.	11.1	.	31.1
NC(=O)c1sc2nc(-c3ccco3)ccc2c1N	.	41	.	28	.	13	.	.
O=C1NC(c2cccc(Br)c2)=N/C1=C\c1ccco1	.	21	.	.	.	.	.	.
O=C1CS/C(=N/N=C/c2ccncc2)N1	.	.	.	.	.	/	/	/
CC(C)NC(=O)N(C)C[C@H]1Oc2c(NS(=O)(=O)c3ccccc3)cccc2C(=O)N([C@H](C)CO)C[C@@H]1C	.	35	.	.	.	.	.	.
O=C1CCCC2=C1C(c1ccccc1)NC(=S)N2 (centres undefined)	.	.	.	.	.	/	/	/
Cc1ccc(-n2c(SCC(=O)Nc3ccc(OCc4ccccc4)cc3)nnc2-c2ccco2)cc1	.	.	.	.	.	/	/	/
CC(=O)CC[C@H]1CC[C@]2(CCCN(C(=O)c3ccc4ccccc4n3)C2)O1	.	.	.	.	.	/	/	/

Screening data from PubChem.
